Results: PubChem BioAssay (NCI)
The panel holds about 83,000 compounds, 20% with a hit somewhere; the sample as a whole holds those more often.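 48-hour exposure, single concentration, 96-well plates; percent growth endpoint where 0 means no net growth. Active: below 10.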 Activity calls are given as the source filed them.

Legend:
Assay in all cases: NCI-60 one-dose screen, 48 h (100 = growth as untreated, 0 = no growth, -100 = all killed)
Conditions in all cases: 10 µM unless noted
BT-549 breast = system: BT-549 breast
MDA-MB-435 melanoma = system: MDA-MB-435 melanoma
SW-620 colon = system: SW-620 colon
MCF7 breast = system: MCF7 breast
HCT-116 colon = system: HCT-116 colon
HCC-2998 colon = system: HCC-2998 colon
KM12 colon = system: KM12 colon

Measured: growth

CC(C)(O)c1cncc(-c2ccc3ncnc(N4CCc5cc(F)c(Cl)cc54)c3c2)c1
inactive: MDA-MB-435 melanoma 17.1% | SW-620 colon 40.1% | MCF7 breast 10.8% | HCT-116 colon 30.1% | HCC-2998 colon 34.2% | KM12 colon 35.1%
active: BT-549 breast -7.34%

CNC(=O)c1cc(-c2ccc(NC(=O)Nc3ccc(N4CCOCC4)c(C(F)(F)F)c3)cc2)nc2cccnc12
inactive: BT-549 breast 84.8% | MDA-MB-435 melanoma 72.6% | SW-620 colon 72.3% | MCF7 breast 12.3% | HCT-116 colon 52.3% | HCC-2998 colon 79.9%

CSCCC(C(=O)O)N1C(=O)/C(=C/c2ccc(O)c(O)c2)SC1=S (configuration not stated)
inactive: BT-549 breast 110% | MDA-MB-435 melanoma 102% | SW-620 colon 102% | MCF7 breast 93.4% | HCT-116 colon 99.5% | HCC-2998 colon 108% | KM12 colon 103%

COc1cc2nc(-c3ccc(C)cc3)cc(OCCCNCC3CCCO3)c2cc1OC (configuration not stated)
inactive: BT-549 breast 98.5% | MDA-MB-435 melanoma 54.3% | SW-620 colon 77.5% | MCF7 breast 59.7% | HCT-116 colon 40.7% | HCC-2998 colon 83.4% | KM12 colon 60%

Clc1ccc(-c2cn3cc(Cc4ccc(Cl)c(Cl)c4)sc3n2)cc1
inactive: BT-549 breast 88.9% | MDA-MB-435 melanoma 35% | SW-620 colon 51.7% | MCF7 breast 49.2% | HCT-116 colon 54% | HCC-2998 colon 68.1% | KM12 colon 32.1%

Cc1sc2nc(NCc3ccccc3Cl)[nH]c(=O)c2c1C
inactive: BT-549 breast 99.8% | MDA-MB-435 melanoma 92.6% | SW-620 colon 102% | MCF7 breast 80.6% | HCT-116 colon 49.7% | HCC-2998 colon 115% | KM12 colon 91%

Nc1nc(N)c2c(n1)NC(c1ccc(C(F)(F)F)cc1)CC(c1ccc(Nc3nc(NCCO)nc(Nc4ccc(Cl)cc4)n3)cc1)=N2 (configuration not stated)
active: BT-549 breast -28.7% | MDA-MB-435 melanoma -61.5% | SW-620 colon -66.6% | MCF7 breast -52.5% | HCT-116 colon -85.3% | HCC-2998 colon -86.6% | KM12 colon -65.3%

CS(=O)(=O)c1ccc(-n2cc(/C=C/C(=O)c3ccc(NC(=O)CO[N+](=O)[O-])cc3)c(-c3ccc(Cl)cc3)n2)cc1
inactive: BT-549 breast 103% | MDA-MB-435 melanoma 104% | SW-620 colon 114% | MCF7 breast 84.4% | HCT-116 colon 103% | HCC-2998 colon 93.4% | KM12 colon 107%

CN(C)CCCNc1c2ccc(Cl)cc2nc2c1oc1ccccc12
inactive: BT-549 breast 53.4%
active: MDA-MB-435 melanoma -40.6% | SW-620 colon -1.01% | MCF7 breast -21.7% | HCT-116 colon -19.8% | HCC-2998 colon -70.8% | KM12 colon 1.73%

N#Cc1nc(-c2ccccc2)oc1S(=O)(=O)N1CCCCC1
inactive: BT-549 breast 85.7% | MDA-MB-435 melanoma 68% | MCF7 breast 29.2% | HCT-116 colon 21.2% | HCC-2998 colon 105% | KM12 colon 101%
active: SW-620 colon -12.8%

COc1cc(OC)c(C2SCC(=O)N2Nc2ncnc3ccccc23)cc1OC (configuration not stated)
inactive: BT-549 breast 105% | MDA-MB-435 melanoma 103% | SW-620 colon 105% | MCF7 breast 91.8% | HCT-116 colon 107% | HCC-2998 colon 111% | KM12 colon 107%

OC1CCc2c(-c3ccc4ncnc(N5CCc6cc(F)c(Cl)cc65)c4c3)cncc21 (configuration not stated)
inactive: BT-549 breast 46.5% | MDA-MB-435 melanoma 62.7% | SW-620 colon 85.1% | MCF7 breast 23.4% | HCT-116 colon 66.9% | HCC-2998 colon 72.1% | KM12 colon 66.2%

Nc1cc(-c2c[nH]c3ccccc23)nc2cc(-c3c[nH]c4ccccc34)nn12
inactive: BT-549 breast 84.4% | MDA-MB-435 melanoma 70.9% | MCF7 breast 26.7% | HCT-116 colon 30.7% | HCC-2998 colon 21% | KM12 colon 10.3%
active: SW-620 colon -25.1%

COc1cc(OC)c(C2C(Cl)C(=O)N2Nc2ncnc3ccccc23)cc1OC (configuration not stated)
inactive: BT-549 breast 89.6% | MDA-MB-435 melanoma 96.2% | SW-620 colon 108% | MCF7 breast 83% | HCT-116 colon 96.5% | HCC-2998 colon 111% | KM12 colon 101%

N#Cc1nc(-c2ccccc2)oc1S(N)(=O)=O
inactive: BT-549 breast 67.6% | MDA-MB-435 melanoma 42.5% | SW-620 colon 21.1% | MCF7 breast 30.9% | HCT-116 colon 46.8% | HCC-2998 colon 110% | KM12 colon 83.9%

Cn1ccnc1C(=O)/C=C/c1ccc(NC(=O)Nc2ccc(F)cc2)cc1
inactive: BT-549 breast 30.1% | MDA-MB-435 melanoma 35.4% | SW-620 colon 42.1% | MCF7 breast 10.3% | HCT-116 colon 17.1% | HCC-2998 colon 29.8% | KM12 colon 36.5%

COc1cccc(N2CCN(c3ncnc4c3[nH]c3ccc(F)cc34)C[C@@H]2C)c1
inactive: HCC-2998 colon 16.7%
active: BT-549 breast -97% | MDA-MB-435 melanoma -75.4% | SW-620 colon -3.32% | MCF7 breast 0.969% | HCT-116 colon -35.9% | KM12 colon -71%

Nc1c(C(=O)Nc2ccc(C(F)(F)F)cc2)sc2nc(-c3cnccn3)cc(-c3cccs3)c12
active: HCT-116 colon -62.1%
inactive: BT-549 breast 22.5% | MDA-MB-435 melanoma 95.4% | SW-620 colon 103% | MCF7 breast 75.8% | HCC-2998 colon 108% | KM12 colon 95.6%

CC(C)(C)Nc1nc2c(OCCc3ccccc3)cccn2c1-c1cccc(F)c1
active: MDA-MB-435 melanoma 2.41% | SW-620 colon 9.7% | MCF7 breast -13.4% | HCT-116 colon -32.8% | HCC-2998 colon 4.84% | KM12 colon 4.77%
inactive: BT-549 breast 11.8%

Cc1ccc2ccc3ccc(C)nc3c2n1.Cc1ccc2ccc3ccc(C)nc3c2n1.Oc1c(Cl)cc(Cl)c2ccc(CN3CCCCC3)nc12.[Ru]
active: BT-549 breast -95.8% | MDA-MB-435 melanoma -90.5% | SW-620 colon -40% | MCF7 breast -75.1% | HCT-116 colon -92% | HCC-2998 colon -90.1% | KM12 colon -73.9%

CN1CCN(Cc2ccc(NC(=O)c3cncc(C#Cc4cnc5ccc(N6CCSCC6)nn45)c3)cc2C(F)(F)F)CC1
inactive: BT-549 breast 40.5%
active: MDA-MB-435 melanoma -73.4% | SW-620 colon -3.56% | MCF7 breast -59.7% | HCT-116 colon -51.8% | HCC-2998 colon -51.2% | KM12 colon -22.5%

O=C(N/N=C/c1ccc(Br)s1)c1[nH]c2ccc(Br)cc2c1-c1ccccc1
active: BT-549 breast -11.8% | MDA-MB-435 melanoma -5.5% | MCF7 breast 7.06% | HCT-116 colon -14.2% | KM12 colon 8.2%
inactive: SW-620 colon 23.6% | HCC-2998 colon 20.5%

O=C1Nc2ccc(Cl)cc2/C1=C/c1ccc(OCC(=O)c2ccc(Br)cc2)cc1
inactive: BT-549 breast 118% | MDA-MB-435 melanoma 99.1% | SW-620 colon 89.9% | MCF7 breast 80.1% | HCT-116 colon 95.5% | HCC-2998 colon 99.5% | KM12 colon 59.1%

O=C(CSc1nccc(=O)[nH]1)Nc1ccc(-c2nc3ccccc3[nH]2)cc1
inactive: BT-549 breast 103% | MDA-MB-435 melanoma 111% | SW-620 colon 116% | MCF7 breast 103% | HCT-116 colon 106% | HCC-2998 colon 116% | KM12 colon 86.3%

O=C1/C(=C/C2=Cc3ccccc3OC2)SC(=S)N1c1ccc(F)cc1
inactive: BT-549 breast 100% | MDA-MB-435 melanoma 101% | SW-620 colon 107% | MCF7 breast 90.6% | HCT-116 colon 99.1% | HCC-2998 colon 107% | KM12 colon 97.5%

CN(C)CCCOc1c2ccc(Cl)cc2nc2c1oc1ccc(Cl)cc12
inactive: BT-549 breast 45.6% | HCT-116 colon 10.8%
active: MDA-MB-435 melanoma -10.2% | SW-620 colon -82.9% | MCF7 breast -80.9% | HCC-2998 colon -67.9% | KM12 colon -62.3%

CCCC(=O)NC(c1cccnc1)c1cc(C)c2cccnc2c1O (configuration not stated)
active: HCT-116 colon 8.73%
inactive: BT-549 breast 69.5% | MDA-MB-435 melanoma 59.7% | SW-620 colon 33.4% | MCF7 breast 10.6% | HCC-2998 colon 64.1% | KM12 colon 38.4%

COc1ccc(NC(=O)c2sc3nc(-c4cnccn4)cc(-c4cccs4)c3c2N)cc1
inactive: BT-549 breast 42.4% | MDA-MB-435 melanoma 71.5% | SW-620 colon 65.2% | MCF7 breast 57.4% | HCT-116 colon 61.9% | HCC-2998 colon 67.5% | KM12 colon 61%

O=C(O)CCCCCN1C(=O)/C(=C/c2ccc(O)c(O)c2)SC1=S
inactive: BT-549 breast 101% | MDA-MB-435 melanoma 103% | SW-620 colon 111% | MCF7 breast 90.5% | HCT-116 colon 105% | HCC-2998 colon 115% | KM12 colon 105%

COc1cc(/C=C/C(=O)c2cc(OC)c(OC)c(OC)c2)ccc1Oc1nc(NCCO)nc(N2CCOCC2)n1
active: BT-549 breast -25.1% | MDA-MB-435 melanoma 4.93% | SW-620 colon -33.6% | MCF7 breast 8.4% | HCT-116 colon -79.3% | HCC-2998 colon -17.5% | KM12 colon -44.6%

COc1cc(/C=C/C(=O)c2ccccc2)ccc1Oc1nc(NCCO)nc(N2CCOCC2)n1
inactive: BT-549 breast 92.4% | MDA-MB-435 melanoma 93.1% | SW-620 colon 60.9% | MCF7 breast 46.9% | HCT-116 colon 69.5% | HCC-2998 colon 113% | KM12 colon 102%

Cn1cc(-c2cc(N)n3nc(-c4cn(C)c5ccc(F)cc45)cc3n2)c2cc(F)ccc21
inactive: BT-549 breast 77.5% | MCF7 breast 10%
active: MDA-MB-435 melanoma 5.54% | SW-620 colon -36.6% | HCT-116 colon -92.8% | HCC-2998 colon 1.23% | KM12 colon 6.56%

O=C(CCCN1C(=O)/C(=C/c2ccccc2F)SC1=S)N1CCOCC1
inactive: BT-549 breast 114% | MDA-MB-435 melanoma 82.7% | SW-620 colon 95.2% | MCF7 breast 56.9% | HCT-116 colon 88.7% | HCC-2998 colon 119% | KM12 colon 85.4%

COc1ccc(-c2cc(C(=O)N=Nc3c(O)[nH]c4ccccc34)c3ccccc3n2)cc1OC
inactive: BT-549 breast 113% | MDA-MB-435 melanoma 98.1% | SW-620 colon 93.8% | MCF7 breast 89.9% | HCT-116 colon 101% | HCC-2998 colon 97.8% | KM12 colon 92%
